The supplement of paper PMC3334620
Whole data set: some 33,000 sequences, median “E-score (-0.5 to 0.5)” near -0.012, cut for the highest 2% near 0.27. Many of the other results were omitted from the sample, so the highest values are more common in it than they were.

target: T1, Vhr1 (UniProt P40522); test: PBM E-score (8-mer binding enrichment) (E-score (-0.5 to 0.5)); higher = stronger / more preferred TF binding; details: protein concentration: 200 nM; construct: GST-full length
T1 sequence: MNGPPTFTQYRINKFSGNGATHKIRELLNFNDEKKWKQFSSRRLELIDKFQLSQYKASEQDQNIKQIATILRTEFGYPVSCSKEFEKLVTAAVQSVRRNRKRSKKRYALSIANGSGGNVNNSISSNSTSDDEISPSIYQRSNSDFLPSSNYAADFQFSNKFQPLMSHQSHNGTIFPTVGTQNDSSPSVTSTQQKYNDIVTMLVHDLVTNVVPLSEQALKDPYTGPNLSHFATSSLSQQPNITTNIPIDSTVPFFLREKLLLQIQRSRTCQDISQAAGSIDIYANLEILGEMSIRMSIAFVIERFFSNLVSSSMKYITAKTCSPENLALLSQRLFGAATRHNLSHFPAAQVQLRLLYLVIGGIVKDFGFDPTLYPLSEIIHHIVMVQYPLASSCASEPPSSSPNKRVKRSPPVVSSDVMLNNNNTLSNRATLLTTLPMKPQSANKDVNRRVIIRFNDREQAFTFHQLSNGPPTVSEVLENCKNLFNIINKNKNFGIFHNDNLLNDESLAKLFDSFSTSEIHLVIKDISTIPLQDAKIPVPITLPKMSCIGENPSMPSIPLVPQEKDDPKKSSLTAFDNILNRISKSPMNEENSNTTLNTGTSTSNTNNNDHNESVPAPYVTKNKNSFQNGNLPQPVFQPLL
How it was run: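 Yeast transcription factors, full-length or as DNA-binding domains, were expressed with a GST tag using PURExpress in vitro transcription/translation. At about 100-200 nM they were applied to universal all-10-mer Agilent arrays, double-stranded by primer extension on fresh or once-stripped slides. Fluorescent anti-GST detected bound protein, and masliner normalised the scans. E-scores for ungapped eight-base words, pooled with reverse complements, came from the Universal PBM Analysis Suite.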

Sequence | PBM E-score
AATGTCTC | 0.137
CTCAATAC | 0.226
GGCGGGCA | 0.198
CCATTCGC | 0.109
ACCAACAG | 0.046
GACTGGCA | -0.0149
AGAGAGTC | 0.215
TCAAGCGA | -0.0594
GAATCAAA | -0.0259
GCACAGCA | 0.128
CTGAGTAC | 0.175
CGGGGTGA | 0.275
ACCGTTCA | -0.0238
ATGATGAG | 0.196
AGTGTGAG | 0.147
ATCATGCA | 0.192
AGCGAGTA | 0.119
ACCATAGT | 0.0959
CTATATCC | -0.00727
CGCGCGCC | 0.228
CAGTCGGA | 0.0502
ACTGGCTG | 0.0954
CGTGTCTA | 0.124
CGAGCTCA | 0.144
CATCAACG | 0.131

Sequence | PBM E-score
ATGAGTCC | 0.389
CCAGTCGA | 0.0785
TGTCGGAA | 0.0453
CCGACTCA | 0.417
CTCTAGCC | -0.167
TATACCCA | 0.0126
ACGTCAGA | -0.0949
AATGAGAC | -0.113
ACACAGAC | 0.25
AAGAGTCA | 0.422
AGTCATAG | 0.407
CTGGAGAC | 0.0265
CTAATGAG | 0.0521
CGCTGTTA | -0.0856
CCCTGCAC | -0.0585
ACTGGCGA | 0.124
AAATCATG | 0.29
GACTCGCA | 0.319
CTCGCGAC | 0.242
AGCTGCCT | -0.219
CTCCGGAC | 0.0766
CCAGTCCG | -0.0813
CATGTATA | 0.28
ACGTGACT | 0.41
GCCACACC | 0.134

Sequence | PBM E-score
CAGGAATC | 0.313
AGTCATGC | 0.443
CAGAGTCG | 0.328
AAAGGTGC | -0.162
GCTTAGAA | -0.117
GAGTGTGC | 0.0366
ACTCACTG | 0.265
CGAATCAG | 0.344
CTACATAC | 0.0864
ATAATACG | 0.0457
CACTAACA | 0.177
CTTACCCA | 0.104
TAGTCAAA | 0.117
ACATAGAT | -0.0848
AGTCAGGA | 0.355
ACATCCCG | 0.231
ATAGCGTA | -0.0276
GCTAATCA | 0.262
GGATTTGA | -0.0695
TGACTACA | 0.359
AAAGAGTC | 0.0469
ATAGATGC | -0.0668
CGTCGGCC | -0.143
TACACACA | 0.268
AATCCTAC | -0.159

Sequence | PBM E-score
GGCCAGAA | -0.00605
CCTGAGTC | 0.461
ACACAGCC | 0.232
ACTCCGAC | 0.332
AGTAATCG | 0.141
AGGTCACC | -0.16
GTGCAAAC | -0.0932
CGTAATCC | -0.104
ACTTCTTG | -0.106
AGCTAGGA | 0.117
CAACCGCC | -0.102
CACTGCGG | 0.213
TAGTAGAA | -0.199
GATCAGGC | -0.00147
AGCATCTC | 0.0587
GACATCAC | 0.0237
GTCCATCA | -0.104
AATCATTC | 0.251
CATGGCTA | 0.224
ATTATACA | 0.00881
AGTCATGG | 0.458
ATGGTCCG | 0.175
CCAAAAGA | -0.201
AGAGCGCT | -0.249
AATCACGC | 0.354

Sequence | PBM E-score
AATCAGGT | 0.268
AGGAATCA | 0.28
CCTATCAA | -0.182
CTAGATGC | 0.00921
AGTCAAGC | 0.00212
CGTCATGC | 0.0219
GATTGGGC | -0.102
AAGAGTCT | 0.00073
AGTTCTAG | -0.127
AATGACTG | 0.271
ACGGCGAA | 0.0608
AGGTGTGC | 0.163
CTATAGGC | -0.243
AACTCATC | 0.209
GGTGCTGA | 0.042
ACCCGCGT | 0.00191
ATTCATTG | 0.0738
AACTCACG | 0.109
CAGATAAG | -0.0755
ACTCATCA | 0.32
AGATGGGG | -0.00259
CACGCGTA | -0.0315
ATGACTTG | 0.268
CCGTGTTA | 0.152
AATCACTA | 0.267

Sequence | PBM E-score
GCGGGTCA | 0.308
GAATGCAC | 0.109
AGCGAGTG | 0.192
ATCCTACC | 0.0595
ACGTGACG | -0.137
CGATTCCA | 0.0812
ACTGGTCG | 0.0753
CGGATTCA | 0.0469
CACTCAAC | 0.0922
AGCGATTC | 0.168
AACGACTA | 0.0488
AAGTTGTG | -0.00706
ACTACAAG | -0.00586
CACTAGAC | 0.0875
GTGCTTAA | -0.136
AGTAGTCG | 0.292
CATCGATG | 0.302
ATGAGTTG | 0.173
GCATCATA | 0.136
GCGACTAA | 0.316
CATGATCC | 0.213
GCACCTGA | -0.00933
GAGGGCTA | -0.228
GCCTTGAC | -0.167
GCATCCAC | 0.0832

Sequence | PBM E-score
CAGACTAA | 0.117
CGCGAGTA | 0.112
ACACTGCC | 0.281
ACGCAGTC | 0.169
ACGACGCC | -0.036
CCGGACTA | 0.108
CCTAGTAC | 0.0265
AGTCGACG | 0.278
AGTCACCG | 0.418
CATGGGTA | 0.27
ATATTGGG | -0.038
ACGGACTC | -0.0189
GGGAGGAC | -0.0865
AACGACGC | -0.0318
CATGTTGC | 0.0935
CCTTCCCC | 0.0876
CAGTCAGG | 0.175
AACTCCGA | 0.115
CAAGTCAG | 0.208
ACATATCG | 0.191
CGCGGCTA | -0.0223
CCGAGTCC | 0.144
